Data: ChEMBL document CHEMBL4513216, “Probing the Open Global Health Chemical Diversity Library for Multistage-Active Starting Points for Next-Generation Antimalarials” (ACS Infect Dis, 2020)
The campaign covered roughly 65,000 compounds. About 2,100 (3.2%) showed an effect of 50% or more. The median lay at about -52%. The sample holds strong results, similar compounds and a random draw of the others, so the mix is not that of the screen.

The molecules below were run on Plasmodium falciparum (assay: Screen against P. falciparum Asexual Blood Stage (ABS), at 5uM). Details: tested at 5 uM.
Assay type: functional, Dd2
With `CN1CCN(C(=O)Cc2ccc(S(=O)(=O)C(F)F)cc2)CC1` the INHIBITION was -85.3%. Molecule `CC(C)N1CCCC(Cc2nccnc2Cl)C1` (configuration not stated) has an INHIBITION of -59.8%. `CC(C)n1ccc2c(C(=O)NC3CN4CCC3CC4)cccc21` (configuration not stated) showed an INHIBITION of -67.1%. Molecule `O=C1CC2(CCCNC2)C(=O)N1Cc1ccccc1` (configuration not stated) has an INHIBITION of -15.7%. Molecule `Cc1noc(C)c1CN(C)C(=O)CN1CC(c2ccccc2)CC1=O` (configuration not stated) has an INHIBITION of -83.2%. `CC(C)CN1CCC2(CC1)C(=O)Nc1ccc(C(=O)N(C)C)cc12` was tested, and the INHIBITION was -21.2%. `O=C(c1csc(-c2ncccn2)n1)N1CCN2CCCCC2C1` (configuration not stated) was tested, and the INHIBITION was -32.7%. `CNc1nc(C)cc(NCc2cc(C)cc3c(C)c(C)[nH]c23)n1` showed an INHIBITION of 92.7%. `CC(C)N1CCO[C@H]2CN(C(=O)c3ccncc3)C[C@H]21` showed an INHIBITION of -69.9%. In the case of `c1cncc(OC[C@]23COC[C@H]2CN(Cc2nccs2)C3)c1`, the INHIBITION is reported as -94.4%. In the case of `Cn1cc(CN2C[C@@H]3OCCN(c4ncccn4)[C@@H]3C2)cn1`, the INHIBITION is reported as -106%. `FC1(F)CCNCC12CCN(c1cccnc1)C2` (configuration not stated) gave an INHIBITION of 66.6%. With `FC(F)Oc1ccccc1CN1CCCC(c2nccn2CC2CC2)C1` (configuration not stated) the INHIBITION was 86.4%. For `c1cncc(COC[C@@H]2CCC[C@]23CNCCO3)c1`, the INHIBITION was -12.9%. With `Cc1ccc2c(c1)C1(CCNCC1)CC2NC1CC1` (configuration not stated) the INHIBITION was 74.6%. `Cc1csc(CN2CCC[C@]3(C[C@@H](Oc4ccccn4)CO3)C2)n1` was tested, and the INHIBITION was -213%. For `CC(Cn1cccn1)NCc1nc(-c2ccsc2)no1` (configuration not stated), the INHIBITION was -40%. Work on `CC(C)NC(=O)[C@H]1C[C@@H]2[C@@H](C1)OCCN2Cc1ccccn1` yielded an INHIBITION of -84.2%. With `CN1CCc2c(C#N)c(NCCCO)n3cnnc3c2C1` the INHIBITION was -82.4%. Work on `Cc1cccc(N2CCC(NC(C)c3cccs3)CC2)n1` (configuration not stated) yielded an INHIBITION of -22.7%. With `CCN(C)C[C@@H]1CN(S(=O)(=O)c2cccc(Cl)c2)C[C@@H]1CO` the INHIBITION was 75.3%. `CCC(O)CN1CCN(C(=O)Cc2c(C)nc(C)[nH]c2=O)CC1` (configuration not stated) was tested, and the INHIBITION was -143%. Molecule `CN1CCN(c2ccc(NC(=O)c3cccs3)c(C(F)(F)F)c2)CC1` has an INHIBITION of 73.6%. Molecule `CC(C)Nc1nc2c(c(NC3CC3)n1)CN(C(=O)Cc1ccsc1)CC2` has an INHIBITION of 75.6%. `CN(C)CCN1CCN(CC2CC2)c2ncccc2C1` was tested, and the INHIBITION was 10.4%. `CCS(=O)(=O)NC[C@]12COC[C@H]1CN(Cc1cccnc1OC)C2` showed an INHIBITION of -27.6%. With `Cc1c(C(C)N)cnn1-c1cccc2ccccc12` (configuration not stated) the INHIBITION was 74.5%. `FC(F)CNc1cnc(C2CCNCC2)cn1` gave an INHIBITION of -139%. `CC[C@H]1CN2CC[C@H]1C[C@@H]2CNC(=O)Nc1ccccc1` gave an INHIBITION of -65.9%. `Cc1nn(-c2ccc(C(=O)O)cc2)c2c1C(c1cccs1)SCC(=O)N2` (configuration not stated) gave an INHIBITION of -57.4%. With `CCOC(=O)[C@@H]1[C@@H](c2ccccc2)CN2CCN(C(=O)N(C)C)C[C@H]12` the INHIBITION was -64%. For `CCn1ccnc1CN1CCCN(C(=O)Cc2ccc(C)cc2)CC1`, the INHIBITION was -118%. `Cc1n[nH]c2c1C(c1ccc3c(c1)OCO3)SCC(=O)N2` (configuration not stated) was tested, and the INHIBITION was -22%. Work on `O=C(Cc1ccc(O)c(Cl)c1)N1CCN(CC2CC2)[C@@H]2CS(=O)(=O)C[C@@H]21` yielded an INHIBITION of -53.2%. Work on `O=C(N[C@H]1CN[C@H]2CCCO[C@H]21)c1cccnc1` yielded an INHIBITION of -13.5%. Molecule `CS(=O)(=O)N1CCC(Nc2ccc(C#N)c(C(F)(F)F)c2)CC1` has an INHIBITION of -14.2%. `O=S1(=O)N(c2ccccc2)C[C@H](O)[C@]12CCNC2` gave an INHIBITION of -88.5%. `Clc1ccc(C2(CNC3=NCCN3)CCCCC2)cc1` was tested, and the INHIBITION was 90.2%. `CNC(=O)[C@H]1C[C@@H]2CN(Cc3cccnc3OC)C[C@@H]2N1C(C)C` was tested, and the INHIBITION was 21.8%. `c1cc(CN2CCCC23CCCN(Cc2ccoc2)C3)ccn1` (configuration not stated) showed an INHIBITION of -105%. With `COc1ccc(NC(=O)CCN2CC=C(c3cnn(C)c3)CC2)c(C)c1` the INHIBITION was -33.1%. `c1ccc(OCC2C[C@@H]3[C@@H](C2)OCCN3CC2CCOCC2)nc1` (some centres not stated) gave an INHIBITION of -60.7%. `Cn1ccnc1CN1CCN2C[C@H](OCc3cccnc3)C[C@H]2C1` was tested, and the INHIBITION was -52.6%. `CC(NCCc1nccn1Cc1ccccc1)c1ccsc1` (configuration not stated) showed an INHIBITION of 83.5%. `Clc1ccc(C2(CNC3=NCCN3)CCCC2)cc1` gave an INHIBITION of 83.7%. `Cn1cccc1C(=O)N1C[C@H]2CN(Cc3cccnc3)C[C@H]2C1` gave an INHIBITION of 31.3%. `CCc1[nH]c(C2(N)CCCCC2)nc(=O)c1C` was tested, and the INHIBITION was -30.6%. In the case of `CN(CCc1ccc(F)cc1)Cc1nc2c(cnn2C)c(=O)[nH]1`, the INHIBITION is reported as -97.7%. Molecule `Cc1ccc(N2CCO[C@H]3CN(Cc4cccs4)C[C@H]32)nn1` has an INHIBITION of -11.3%. Molecule `CCC[C@H]1CN(c2nc(CO)cs2)C[C@@H]1NC(=O)C1(COC)CC1` has an INHIBITION of 71.7%. Work on `Cc1c(CC(=O)N2CCN(CC(F)(F)F)CC2)nnn1-c1ccccc1` yielded an INHIBITION of -74%. `CC(C)(C)CC(=O)N1C[C@H]2CCN[C@H]2C1` was tested, and the INHIBITION was -36.7%. In the case of `COc1ccc2c(ccn2CCN)c1`, the INHIBITION is reported as 26.1%. `CCC(=O)NCC(=O)NCC(C)(C)c1cccc(Br)c1` was tested, and the INHIBITION was 87.2%. `Cc1n[nH]c2c1C(c1ccc3c(c1)OCCO3)SCC(=O)N2` (configuration not stated) was tested, and the INHIBITION was 8.75%. In the case of `CCCN1CCN(C(=O)c2cncnc2C)[C@H]2CS(=O)(=O)C[C@H]21`, the INHIBITION is reported as -87.7%. Molecule `Cc1cccc(CN2CCCC[C@H]3CN(c4ncccn4)C[C@H]32)c1` has an INHIBITION of -35.2%. In the case of `CN1CCN(c2ncc(CNCCCc3cccc(F)c3)cn2)CC1`, the INHIBITION is reported as 71.5%. With `Fc1cccnc1O[C@@H]1CC[C@H]2[C@H]1OCCN2Cc1nccs1` the INHIBITION was -91.9%. `COc1cccc(CN(C)Cc2[nH]c3ccccc3c2C)c1O` gave an INHIBITION of 88.7%. `Cc1ccc(CC(=O)N2CCN(CC(O)C(C)(C)C)CC2)cn1` (configuration not stated) gave an INHIBITION of -202%. Work on `COCC(=O)N1C[C@@H]2OCCN(Cc3c(C)noc3C)[C@@H]2C1` yielded an INHIBITION of -93.2%. `Cc1noc(C)c1CN1C[C@H](OCC2CC2)[C@H]2OCCC[C@H]21` was tested, and the INHIBITION was -58%. For `CN(Cc1ccco1)C[C@H]1OC[C@@H]2CCN(Cc3ccccn3)C[C@@H]21`, the INHIBITION was 71.1%. In the case of `CC[C@@H]1N(Cc2ccccn2)CCC[C@]12CCC(=O)N2CCOC`, the INHIBITION is reported as -116%. For `CSc1ccc(C2SCC(=O)Nc3c2c(=O)[nH]n3C2CCOCC2)cc1` (configuration not stated), the INHIBITION was -122%. `CN(C)C(=O)CN1CCN(c2ncccn2)[C@@H]2CS(=O)(=O)C[C@@H]21` showed an INHIBITION of -100%. `Cc1cccnc1CC(C)NC1Cc2ccccc2C1` (configuration not stated) showed an INHIBITION of 89.2%. Molecule `c1ccc(O[C@H]2CO[C@@]3(CCCN(Cc4nccs4)C3)C2)nc1` has an INHIBITION of -90.3%. Work on `COc1cc(OC)cc(C2SCC(=O)Nc3ccsc32)c1` (configuration not stated) yielded an INHIBITION of -38.5%. With `Cn1ccc(CN2CCCC23CCNCC3)n1` the INHIBITION was -53.7%. With `CN1CCCC(c2cncc(-c3cccc(C(F)(F)F)c3)n2)C1` (configuration not stated) the INHIBITION was 77.3%. `CN(C)C(=O)CN1CCO[C@H]2CN(c3ccccn3)C[C@H]21` gave an INHIBITION of -57.3%. `NC1(c2nc(-c3cccs3)cc(=O)[nH]2)CCCCC1` showed an INHIBITION of -95.6%. Molecule `COc1cccc(CC(C)NC(=O)NCCNC(C)=O)c1` (configuration not stated) has an INHIBITION of -47.5%. Molecule `COc1ccc(OC)c(CNCc2ccnc(N3CCCCC3)c2)c1` has an INHIBITION of 75.8%. `O=C1CO[C@@H]2CN(Cc3cccnc3)C[C@H]2N1Cc1ccncc1` was tested, and the INHIBITION was -6.5%. Molecule `NCC1[C@H]2CN(Cc3ccccc3F)C[C@@H]12` (some centres not stated) has an INHIBITION of 68.2%. In the case of `Cc1ncc(CN2CCN(C(=O)N(C)C)[C@@H]3CS(=O)(=O)C[C@@H]32)cn1`, the INHIBITION is reported as -106%. `CC(O)CN1CCN(C(=O)Cc2ccccc2Cl)CC1` (configuration not stated) was tested, and the INHIBITION was -179%. `c1c[nH]c2nc(C3CCNCC3)nc-2c1` was tested, and the INHIBITION was -162%. With `O=C(N1CCCC1)N1C[C@@H]2CCNC[C@@H]21` the INHIBITION was -67.9%. `COc1cccc2c(=O)n(C3CCCNC3)cnc12` (configuration not stated) was tested, and the INHIBITION was -35.5%. `COc1ccc(C(=O)C2CCCN(Cc3ccncc3)C2)cc1OC` (configuration not stated) was tested, and the INHIBITION was -128%. With `COc1cccc(CNc2cc(C)nc(-c3ccncc3)n2)c1OC` the INHIBITION was 89.3%. In the case of `Cc1ccc(CN(CCCn2ccnc2)Cc2c(F)cccc2F)s1`, the INHIBITION is reported as 81.5%. Molecule `CC(C)CNC(=O)N1C[C@H]2CCN[C@H]2C1` has an INHIBITION of 14%. For `COCCn1c(C(=O)NC(C(N)=O)C(C)C)cc2ccccc21` (configuration not stated), the INHIBITION was -92%. Molecule `CCC(O)CN1CCN(C(=O)Cc2ccc(OC)cc2OC)CC1` (configuration not stated) has an INHIBITION of -2.14%. For `CN1CCCCC1c1ccc(-n2ccnc2)nc1` (configuration not stated), the INHIBITION was -5.64%. `CC(C)N1CCOC(c2ccnc(N(C)C)n2)C1` (configuration not stated) showed an INHIBITION of -133%. For `CC(C)Oc1ccc(C(O)CNCc2ccccc2C(F)(F)F)cc1` (configuration not stated), the INHIBITION was 83.2%. In the case of `CCc1[nH]c2c(CNc3nccc(N)n3)cc(C)cc2c1C`, the INHIBITION is reported as 90.9%. In the case of `CCOc1ccc(Cl)cc1C1CCCN1` (configuration not stated), the INHIBITION is reported as 87.7%. In the case of `c1ccc(CN2CCN3C[C@H](Oc4cccnc4)C[C@H]3C2)nc1`, the INHIBITION is reported as -10.5%. `Cc1n[nH]c2c1C(c1cnn(C)c1)SCC(=O)N2` (configuration not stated) gave an INHIBITION of -51.7%. Molecule `CC(C)[C@H](N)C(=O)N1CCSc2ccccc2C1` has an INHIBITION of 73.7%. `COc1cc(C(C)NCc2ncccc2C)ccc1SC(F)F` (configuration not stated) gave an INHIBITION of 75.7%. `Cc1cc(C[C@@H]2CCC[C@H]2NCc2cc(C)c(O)c(C)c2)on1` was tested, and the INHIBITION was 79.9%. `O=C(C1CC1)N1CCC2(CC1)CNCCO2` was tested, and the INHIBITION was -34.5%. In the case of `Cc1noc(C)c1CN1C(=O)[C@@H]2CC[C@H]1CN(Cc1ncc[nH]1)C2`, the INHIBITION is reported as -55.8%. In the case of `CCC[C@H]1CN(S(=O)(=O)c2ccc(CC)s2)C[C@@H]1N`, the INHIBITION is reported as 75.8%.
